This passage reports Potency and outcome results from PubChem BioAssay (Tox21).

In experiment [1] the target is Acetylcholinesterase (Homo sapiens) (UniProt P22303). The experiment can be described thus: Acetylcholinesterase (AChE) small molecule antagonists: colormetric cell-based qHTS assay (AID 1347395). Also: nearly all actives have a fitted effect of over 30% in size. An outline of the steps:
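AChE inhibition read colorimetrically via DTNB–thiocholine in SH-SY5Y cells. Compound 30 min, substrate 90 min, both 37 C.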
A general note: qHTS replaces the single test concentration by a dilution series.

For experiment [2] the target is unchanged. The experiment can be described thus: Acetylcholinesterase (AChE) small molecule antagonists: enzyme-based qHTS assay (AID 1347397). Also: nearly all actives have a fitted effect of over 55% in size. Also: potency is read from the fitted curve at half-maximal effect. To be noted: Potency: AChE enzyme activity inhibition; outcome: AChE enzyme activity inhibition. Put shortly: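 Colorimetric DTNB readout of acetylthiocholine hydrolysis, 10 min at room temperature, after 30 min room-temperature exposure of 50 mU/mL recombinant human enzyme to compound; DMSO vehicle control.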

For experiment [3] the target is unchanged. The experiment can be described thus: Acetylcholinesterase (AChE) small molecule antagonists: fluorescence cell-based qHTS assay (AID 1347398). Also: nearly all actives have a fitted effect of over 50% in size. Also: potency is read from the fitted curve at half-maximal effect. To be noted: Potency: AChE activity; outcome: AChE activity. An outline of the steps: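 Cellular AChE activity read as thiocholine from acetylthiocholine hydrolysis, detected by Thiolite Green fluorescence at 490/520 nm after 40 min at room temperature. Compounds were pre-incubated 30 min at 37 C on adherent SH-SY5Y cells.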

Experiment [4] has the same target. The experiment can be described thus: Acetylcholinesterase (AChE) small molecule antagonists: enzyme-based qHTS assay with human liver microsomes (AID 1347399). Also: nearly all actives have a fitted effect of over 60% in size. The following applies: Potency: qHTS inhibition; outcome: qHTS inhibition. Put shortly:
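Recombinant human AChE (50 mU/mL in the enzyme mix) and human liver microsomes (0.25 mg/mL final) were preincubated with compound and NADPH (0.25 mg/mL final) for 30 min at 37 C. Acetylthiocholine/DTNB was then added; thiocholine was read colorimetrically after 10 min at room temperature.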

Several values for one entry are separate records, joined by “and”; a condition that tells them apart may be missing. Equal entries are not always repeated. Results filed as inconclusive are left out. Activity calls are given as the source filed them. Calls follow the shape of the full dose curve.

Sequence of Acetylcholinesterase (Homo sapiens) (P22303 whole entry, looked up): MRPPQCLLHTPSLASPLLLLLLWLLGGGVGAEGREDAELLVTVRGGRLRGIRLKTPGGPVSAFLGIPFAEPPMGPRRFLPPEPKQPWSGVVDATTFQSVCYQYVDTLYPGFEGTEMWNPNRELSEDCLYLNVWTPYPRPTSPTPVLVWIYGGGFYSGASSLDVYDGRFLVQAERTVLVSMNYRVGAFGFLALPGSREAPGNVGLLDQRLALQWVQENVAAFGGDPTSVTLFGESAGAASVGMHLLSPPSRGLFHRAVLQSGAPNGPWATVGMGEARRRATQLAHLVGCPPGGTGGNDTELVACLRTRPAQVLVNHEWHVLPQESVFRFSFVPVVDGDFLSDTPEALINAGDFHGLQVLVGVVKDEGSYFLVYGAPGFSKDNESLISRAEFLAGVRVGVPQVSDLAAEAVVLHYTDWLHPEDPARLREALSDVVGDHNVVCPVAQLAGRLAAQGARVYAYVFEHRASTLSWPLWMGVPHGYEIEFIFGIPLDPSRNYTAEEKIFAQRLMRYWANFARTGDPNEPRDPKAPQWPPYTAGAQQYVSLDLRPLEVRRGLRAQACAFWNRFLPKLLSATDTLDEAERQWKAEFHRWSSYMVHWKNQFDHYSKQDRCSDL

As to `O=C(O)CONC(=O)c1ccccc1`, the Potency result in experiment [1], in experiment [2], in experiment [3] and in experiment [4] was “inactive” throughout.

As to `CCCCCCCCCCCCOCC1CO1` (stereo not given), the Potency result in experiment [1], in experiment [2], in experiment [3] and in experiment [4] was “inactive” in each case.

With `C[C@H]1COc2c(C3(N)CC3)c(F)cc3c(=O)c(C(=O)O)cn1c23`, the Potency entry in experiment [1], in experiment [2], in experiment [3] and in experiment [4] was “inactive” each time.

Take `C=C(C)C(N)=O`: the Potency result in experiment [1], in experiment [2], in experiment [3] and in experiment [4] was “inactive” each time.

Consider `CCO[Si](CCCS)(OCC)OCC`, for which the Potency entry in experiment [1], in experiment [2], in experiment [3] and in experiment [4] was “inactive” each time.

With `CCN(CC)c1ccc(N=Nc2ccccc2)cc1`, the Potency result in experiment [1], in experiment [2], in experiment [3] and in experiment [4] was “inactive” each time.

For the compound `O=S(=O)(Cl)c1c(Cl)cccc1Cl`, the Potency result in experiment [1], in experiment [2], in experiment [3] and in experiment [4] was “inactive” throughout.

`ClC1=C(Cl)C1(Cl)Cl`: the Potency result in experiment [1], in experiment [2], in experiment [3] and in experiment [4] was “inactive” each time.

On to `CC(=O)NCCCS(=O)(=O)O`, for which the Potency result in experiment [1], in experiment [2], in experiment [3] and in experiment [4] was “inactive” in each case.

With `NC(CO)(CO)CO`, the compound was called inactive in experiment [1], in experiment [2], in experiment [3] and in experiment [4].

Turning to `O=CCc1ccccc1`, the Potency result in experiment [1], in experiment [2], in experiment [3] and in experiment [4] was “inactive” each time.

With `Cc1cccc(C(C)(C)C)c1O`, the Potency result in experiment [1], in experiment [2], in experiment [3] and in experiment [4] was “inactive” in each case.

In the case of `Nc1nc2ccc(OC(F)(F)F)cc2s1`, the Potency entry in experiment [1], in experiment [2], in experiment [3] and in experiment [4] was “inactive” each time.

On to `Oc1ccccc1-c1nnco1`, for which the Potency entry in experiment [1], in experiment [2], in experiment [3] and in experiment [4] was “inactive” throughout.

`C/C=C(\C)C(C)=O`: the Potency result in experiment [1], in experiment [2], in experiment [3] and in experiment [4] was “inactive” in each case.

As to `CNC[C@H](O)c1ccc(O)c(O)c1`, the compound was called inactive in experiment [1], in experiment [2], in experiment [3] and in experiment [4].

Turning to `C=C(c1ccc(C(=O)O)cc1)c1cc2c(cc1C)C(C)(C)CCC2(C)C`, the Potency entry in experiment [1], in experiment [2], in experiment [3] and in experiment [4] was “inactive” in each case.

For `C=C(C)C(=O)OCCC(C)OC(=O)C(=C)C` (stereo not given), the Potency entry in experiment [1], in experiment [2], in experiment [3] and in experiment [4] was “inactive” in each case.

With `CN1CCN(C(c2ccccc2)c2ccccc2)CC1`, the Potency result in experiment [1], in experiment [2], in experiment [3] and in experiment [4] was “inactive” each time.

On to `CCCCCCCCCCCCCC(=O)O`, for which the Potency entry in experiment [1], in experiment [2], in experiment [3] and in experiment [4] was “inactive” each time.

With `CCC(C(=O)O)c1ccc(N2Cc3ccccc3C2=O)cc1` (stereo not given), the Potency result in experiment [1], in experiment [2], in experiment [3] and in experiment [4] was “inactive” each time.

As for `Cc1occc1S`, the Potency entry in experiment [1], in experiment [2], in experiment [3] and in experiment [4] was “inactive” each time.

As for `C=C(C)C1CC=C(C)C(OC(C)=O)C1` (stereo not given), the Potency result in experiment [1], in experiment [2], in experiment [3] and in experiment [4] was “inactive” each time.

With `COC(=O)Nc1nc2ccc(C(=O)c3cccs3)cc2[nH]1`, the Potency entry in experiment [1], in experiment [2], in experiment [3] and in experiment [4] was “inactive” each time.

On to `CC(C)(CO)C(O)C(=O)NCCCO` (stereo not given), for which the Potency entry in experiment [1], in experiment [2], in experiment [3] and in experiment [4] was “inactive” throughout.

With `CCCCCCCCNC`, the Potency entry in experiment [1], in experiment [2], in experiment [3] and in experiment [4] was “inactive” each time.

Consider `COc1cc(/C=C/c2ccccc2)oc(=O)c1`, for which the Potency result in experiment [1], in experiment [2], in experiment [3] and in experiment [4] was “inactive” throughout.

Take `O=C1CCC(C2CCCCC2)CC1`: the Potency result in experiment [1], in experiment [2], in experiment [3] and in experiment [4] was “inactive” each time.

With `C=Cc1ccc(C(C)(C)C)cc1`, the Potency entry in experiment [1], in experiment [2], in experiment [3] and in experiment [4] was “inactive” each time.

With `CC(C)OC(=O)COc1ccc(Cl)cc1Cl`, the Potency entry in experiment [1], in experiment [2], in experiment [3] and in experiment [4] was “inactive” throughout.

For `CC(C)CCCCCCc1ccc(O)cc1`, the Potency result in experiment [1], in experiment [2], in experiment [3] and in experiment [4] was “inactive” in each case.

For `COC(=O)Nc1ccc(Cl)c(Cl)c1`, the Potency result in experiment [1], in experiment [2], in experiment [3] and in experiment [4] was “inactive” throughout.

On to `O=[N+]([O-])c1ccc(O)c2ncccc12`, for which the Potency entry in experiment [1], in experiment [2], in experiment [3] and in experiment [4] was “inactive” throughout.

As to `CCCCCCCCCCCCCCCC[N+](C)(C)Cc1ccccc1`, the Potency entry in experiment [1] and in experiment [4] was “inactive” throughout. For the same compound, the Potency is 82.2 µM (active) and 32.3 µM (active) and 38.9 µM (active) in experiment [2]; 46.2 µM (active) and 57.4 µM (active) in experiment [3].

Turning to `C=CC(C)(O)CCC=C(C)C` (stereo not given), the Potency result in experiment [1], in experiment [2], in experiment [3] and in experiment [4] was “inactive” in each case.

With `O=C(O)Cc1cccc2ccccc12`, the Potency entry in experiment [1], in experiment [2], in experiment [3] and in experiment [4] was “inactive” throughout.

As for `C[C@@H](O[C@H]1OCCN(Cc2n[nH]c(=O)[nH]2)[C@H]1c1ccc(F)cc1)c1cc(C(F)(F)F)cc(C(F)(F)F)c1`, the Potency result in experiment [1], in experiment [2], in experiment [3] and in experiment [4] was “inactive” each time.

`CCCOCC(C)O` (stereo not given): the Potency entry in experiment [1], in experiment [2], in experiment [3] and in experiment [4] was “inactive” in each case.

`C[C@]12C=CC(=O)C=C1CC[C@@H]1[C@@H]2C(=O)C[C@@]2(C)[C@H]1CC[C@]2(O)C(=O)CO`: the Potency result in experiment [1], in experiment [2], in experiment [3] and in experiment [4] was “inactive” each time.

For `COc1nccnc1CC(C)C`, the Potency result in experiment [1], in experiment [2], in experiment [3] and in experiment [4] was “inactive” each time.
